GPR151 ag: activators of human GPR151, primary screen, cell-based, PathHunter beta-arrestin, luminescence | G-protein coupled receptor 151 (Homo sapiens), Q8TDV0 | PathHunter beta-arrestin GPR151 cells | activation, % at 11.2 µM | actives 1% (n = 650,000); in the data active = activation above about 4.9%;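 also: 0% = median of compound wells and 100% = cells with positive control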
Target sequence (Q8TDV0 whole entry, looked up): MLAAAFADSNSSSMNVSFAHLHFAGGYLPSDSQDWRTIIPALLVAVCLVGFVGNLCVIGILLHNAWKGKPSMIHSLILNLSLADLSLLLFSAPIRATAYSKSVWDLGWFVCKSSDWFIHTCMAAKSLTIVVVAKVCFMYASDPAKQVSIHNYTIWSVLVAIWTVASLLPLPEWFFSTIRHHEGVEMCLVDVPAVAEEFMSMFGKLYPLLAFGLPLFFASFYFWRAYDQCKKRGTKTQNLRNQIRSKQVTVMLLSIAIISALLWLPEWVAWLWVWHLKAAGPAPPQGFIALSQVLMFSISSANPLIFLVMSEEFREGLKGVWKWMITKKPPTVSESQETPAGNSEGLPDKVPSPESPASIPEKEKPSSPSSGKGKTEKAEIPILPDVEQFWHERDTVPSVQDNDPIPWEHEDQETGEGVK
MITF primary: MITF inhibitors, primary screen, biochemical, AlphaScreen, human; Microphthalmia-associated transcription factor (Homo sapiens), O75030; AlphaScreen MITF homodimerization, bead proximity signal; inhibition, % at 2.6 µM; actives 0.91% (n = 650,000); AID 1259374, 2018; in the data active = inhibition above about 50%;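 also: 0% = vehicle wells with protein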
TEAD-YAP block: TEAD-YAP interaction inhibition, primary screen, TEAD-YAP interaction inhibitor project, luminescence, HEK-TIYL cells; TEAD-Gal4/YAP UAS-luciferase luminescence; inhibition, % at 9.12 µM; actives 1.4% (n = 640,000); in the data active = inhibition above about 32%;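 also: 0% = median of test compound wells and 100% = reference inhibitor wells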
FBW7 act: FBW7 E3 ligase activators, primary screen, biochemical, AlphaScreen, human | AlphaScreen FBW7–phospho-cyclin E peptide binding, activator screen | F-box/WD repeat-containing protein 7 (Homo sapiens), Q969H0 | actives 0.13% (n = 650,000) | normalized activity (activation), % at 26.1 µM | AID 1259310, 2017; in the data active = normalized activity above about 1.9%;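 also: purified mutant Fbw7 with reduced substrate affinity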
GPR151 conf act: GPR151 activators, triplicate retest, confirmation, cell-based, PathHunter beta-arrestin, luminescence; activation, % at 11.2 µM; 6,700 tested, under 10 active; AID 1508609, 2020; shares compounds with GPR151 ag; GPR151 PathHunter beta-arrestin cells, 90 min; % of EA-reagent control over plate median;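 active = mean percent activation across replicates above the confirmation screen cutoff of 4.91%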
GPR119 ag: GPR119 activators in beta-arrestin cells, counter-screen for GPR151 activator project, cell-based, PathHunter beta-arrestin, luminescence, triplicate. shares compounds with GPR151 ag. 90 min; 0 = compound-well median, 100 = enzyme-acceptor control. activation, % at 11.2 µM. actives 0.3% (n = 6,700). AID 1508611, 2020;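 active = mean percent activation in the counterscreen above 29.09%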;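 also: counterscreen on off-target GPR119 to flag nonselective hits from the GPR151 activator screen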
Active calls of the source: *; ! = not active in a repeat. Rows were chosen to be rich in hits. Some 3.5% of all compounds tested hit in one or more screens of this group.

CCN1CCSc2ccc(C(=O)NCc3ccc(C)cc3)cc21 was read as GPR151 ag 6.4*, MITF primary -7.0, TEAD-YAP block -5.7, FBW7 act 0.0, GPR151 conf act -1.6 and GPR119 ag -20.3.
`Cc1ccc(C(=O)NNC(=S)NCc2ccco2)cc1[N+](=O)[O-]` gave GPR151 ag 0.9, MITF primary 5.1, TEAD-YAP block -5.8 and FBW7 act -0.1.
Screening O=C(NCc1cccc(C(F)(F)F)c1)c1cnc(-c2ccccc2)s1 returned GPR151 ag 7.6*, MITF primary 1.4, TEAD-YAP block 14.0, FBW7 act 0.0, GPR151 conf act -1.0 and GPR119 ag -3.9.
For CCOC(=O)CNC(=O)c1ccc(OC)c(Br)c1 the results were GPR151 ag 5.6*, MITF primary -10.8, TEAD-YAP block -5.8, FBW7 act -0.2, GPR151 conf act -0.2 and GPR119 ag 2.0.
For CCOc1ccccc1N(C)C(=O)c1nn(-c2cc(OC)cc(OC)c2)c(=O)c2ccccc12 the results were GPR151 ag 6.6*, MITF primary 9.2, TEAD-YAP block -0.6, FBW7 act 0.2, GPR151 conf act -0.3 and GPR119 ag -5.9.
For C[C@@H](OCc1ccccc1)[C@@H]1NC(=O)[C@H]2CN(C(=O)c3cc(F)ccc3F)CCN2C1=O the results were GPR151 ag 8.9*, MITF primary -7.2, TEAD-YAP block -5.0, FBW7 act 0.1, GPR151 conf act 0.7 and GPR119 ag 15.5.
`COCc1nnn(-c2nonc2N)c1C(=O)NNC(=O)c1ccccc1Br` gave GPR151 ag 10.0*, MITF primary 6.1, TEAD-YAP block 9.4, FBW7 act 0.2, GPR151 conf act 1.0 and GPR119 ag 8.4.
For COc1ccc(CNS(=O)(=O)c2ccc(Cl)c(OC)c2)cc1 the results were GPR151 ag -0.4, MITF primary -8.5, TEAD-YAP block -0.8 and FBW7 act -0.3.
For O=C(N/N=C\c1ccncc1)c1ccc(COCC(F)(F)F)cc1 the results were GPR151 ag 1.4, MITF primary 1.1, TEAD-YAP block -9.0 and FBW7 act -0.1.
For OC1CN=C2CCCc3c2n(c2ccccc32)C1 (stereo not given) the results were GPR151 ag 1.2, MITF primary -0.6, TEAD-YAP block 1.6 and FBW7 act 0.0.
Screening COc1cc(/C=C/c2ccc3cccc(OC(C)=O)c3n2)cc(OC)c1OC(C)=O returned GPR151 ag -1.2, MITF primary 7.9, TEAD-YAP block 7.5 and FBW7 act 0.2.
For CC(=O)c1nc2ccccc2n1S(=O)(=O)c1ccc(Cl)cc1 the results were GPR151 ag 5.2*, MITF primary 0.8, TEAD-YAP block -0.9, FBW7 act 0.1, GPR151 conf act -0.6 and GPR119 ag -12.8.
For Cc1ccc(-c2nnc(NC3CCCCC3)c3ccccc23)cc1S(=O)(=O)NCc1nc2ccccc2[nH]1 the results were GPR151 ag -0.2, MITF primary 18.1, TEAD-YAP block 25.4 and FBW7 act 0.4.
COc1cc(I)cc(CNc2ccc(F)cc2)c1O was read as GPR151 ag 5.4*, MITF primary 9.6, TEAD-YAP block -4.1, FBW7 act 0.1, GPR151 conf act -0.1 and GPR119 ag 6.1.
`CC(=O)NC(C(=O)OCC(=O)N(c1ccccc1)c1ccccc1)C(C)C` (stereo not given) gave GPR151 ag -0.3, MITF primary 8.0, TEAD-YAP block -6.9 and FBW7 act 0.0.
CCOC(=O)c1c(NC(=O)COc2ccc(C)cc2)sc2c1CCCC2 was read as GPR151 ag 5.1*, MITF primary -6.9, TEAD-YAP block -5.8, FBW7 act 0.1, GPR151 conf act 0.3 and GPR119 ag 13.5.
For O=C(Nc1cccc(Oc2ccc(C(=O)O)c(C(=O)O)c2)c1)c1ccc(-c2ccccc2)cc1 the results were GPR151 ag 6.9*, MITF primary 1.6, TEAD-YAP block 17.9, FBW7 act 0.0, GPR151 conf act -0.1 and GPR119 ag 2.8.
COC(=O)c1ccccc1NC(=O)COC(=O)CCC1CCCC1 was read as GPR151 ag -1.6, MITF primary -3.9, TEAD-YAP block -8.8 and FBW7 act -0.1.
Screening Nc1nc(N2CCOCC2)nc(N2CCOCC2)c1[N+](=O)[O-] returned GPR151 ag 6.5*, MITF primary -4.0, TEAD-YAP block 3.2, FBW7 act -0.3, GPR151 conf act 0.2 and GPR119 ag -8.9.
CCOC(=O)C1=C(C)NC2=C(C(=O)CC(C)(C)C2)C1c1ccc(OC)c(OC)c1OC (stereo not given) was read as GPR151 ag 11.8*!, MITF primary 0.5, TEAD-YAP block -13.8, FBW7 act 0.2, GPR151 conf act 0.3 and GPR119 ag 4.7.
`CCOC(=O)C1=C(C)N=c2s/c(=C\c3cc(Br)ccc3O)c(=O)n2C1c1ccccc1OC(C)C` (stereo not given) gave GPR151 ag 0.2, MITF primary 8.3, TEAD-YAP block 4.5 and FBW7 act 0.0.
CCCCOC(=O)C1C2C=CC3(CN(C4CCCCC4)C(=O)C13)O2 (stereo not given) was read as GPR151 ag 5.8*, MITF primary 11.2, TEAD-YAP block 2.0, FBW7 act 0.0, GPR151 conf act 0.6 and GPR119 ag 1.2.
`CCCC(C)NS(=O)(=O)c1c(C)cc(C)cc1C` (stereo not given) gave GPR151 ag 7.7*, MITF primary 2.6, TEAD-YAP block -5.4, FBW7 act 0.3, GPR151 conf act 0.6 and GPR119 ag 0.3.
`Cc1cc(C(=O)COC(=O)c2ccc(CO)cc2)c(C)n1-c1ccc(F)cc1` gave GPR151 ag 5.0*, MITF primary -0.8, TEAD-YAP block 8.9, FBW7 act 0.2, GPR151 conf act 0.0 and GPR119 ag 0.1.
COc1cc(C)nc(N2CCC(C(N)=O)CC2)n1 was read as GPR151 ag 5.2*, MITF primary -7.3, TEAD-YAP block -0.2, FBW7 act 0.1, GPR151 conf act 0.1 and GPR119 ag 0.4.
Screening CN(NS(=O)(=O)c1ccc2ccccc2c1)c1ccccc1 returned GPR151 ag 7.6*, MITF primary 5.2, TEAD-YAP block -0.2, FBW7 act 0.0, GPR151 conf act 0.5 and GPR119 ag 1.4.
Screening COc1ccc(Cl)cc1N1CC(C(=O)Nc2c(C)cccc2C)CC1=O (stereo not given) returned GPR151 ag 8.3*, MITF primary -2.4, TEAD-YAP block -1.0, FBW7 act 0.2, GPR151 conf act 0.5 and GPR119 ag 3.3.

Assay outcomes from PubChem BioAssay.
